Structures are written as SMILES. Activity calls are given as the source filed them.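 How the source made its calls: active means lower max turbidity than the uninhibited signal, meaning microtubule assembly was blocked; inactive means reaching the full max turbidity.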

This assay in a line: Assay for Inhibitors of Tau-Mediated Microtubule Assembly. As to conditions: purified tubulin + K18 tau, A340 turbidity kinetics, 45 min, at 50 µM; half-max time: measured here: time to half-max turbidity, stronger effect = higher value; max turbidity: stronger effect = lower value. The text has this: NIH Molecular Libraries Probe Production Network [MLPCN] NIH Chemical Genomics Center [NCGC] MLPCN Grant: X01 MH083262-01 Assay Provider: Carlo Ballatore, University of Pennsylvania NCGC Assay Overview: The microtubule-associated protein tau is an abundant protein in the axons of neurons that stabilizes microtubules. With its ability to modulate microtubule dynamics, tau contributes directly or indirectly, to key structural and regulatory cellular functions. Particularly important is the influence tau exerts on axonal transport, which allows signaling molecules, trophic factors and other essential cellular constituents to travel along the axons. Under pathological conditions, tau becomes sequestered into insoluble aggregates called neurofibrillary tangles. This phenomenon is believed to have pathological consequences by promoting axonal transport deficits that ultimately lead to synaptic dysfunction and neuronal loss. Because tau binds and stabilizes microtubules, tau fibrillization inhibitors were tested whether they interfere with tau-mediated tubulin polymerization. An in vitro assay was used where purified brain tubulin monomers were assembled into microtubules after the addition of GTP and tau. Microtubule assembly was monitored by the change in absorbance at 340 nm. Hong, M., Zhukareva, V., Vogelsberg-Ragaglia, V., Wszolek, Z., Reed, L., Miller, B. I., Geschwind, D. H., Bird, T. D., McKeel, D., Goate, A., Morris, J. C., Wilhelmsen, K. C., Schellenberg, G. D., Trojanowski, J. Q., and Lee, V. M. Y. (1998) Science 282, 1914-1917.
NCGC Assay Protocol Summary: Lyophilized bovine brain tubulin was reconstituted in RAB (100 mM MES, pH 6.9; 1 mM EDTA; 0.5 mM MgSO4) at a concentration of 10 mg/ml. Compounds (50 uM) were added to K18 tau (40 uM) in RAB and pre-incubated at room temperature for 60 minutes. To initiate the MT assembly reaction, 8.25 ul per well of 10 mg/ml tubulin was dispensed on a UV-clear 384-well plate, followed by 1.0 ul of 100 mM GTP in RAB and 41.25 ul of the compound:tau mixture. […] The plate was incubated in a Spectramax M5 plate reader at 37 C and the absorbance at 340 nm was read every minute for 45 minutes.
As to `COC(=O)c1c(NC(=O)CCCOc2ccc(C)cc2)sc2c1C(C(=O)OC)CC2` (stereo unspecified), the half-max time worked out at 11.1 min and the max turbidity is 0.764 (inactive).
The like results for `COC(=O)c1c(NC(=O)C(C)(C)C)sc2c1C(C(=O)OC)CC2` (stereo unspecified) were, in that order, 12.9 min and 0.839 (inactive).
Take `COC(=O)c1c(NC(=O)CCCOc2cccc(C)c2)sc2c1C(C(=O)OC)CC2` (stereo unspecified): the half-max time came out at 12 min and the max turbidity was 0.825 (inactive).
The matching figures for `COC(=O)c1nn(-c2ccc(OC)cc2)c(=O)c2c(N)sc(C)c12`: 13.3 min and 0.579 (inactive).
The matching figures for `CCOC(=O)c1nn(-c2ccccc2)c(=O)c2c(N)scc12`: 12.3 min and 0.65 (inactive).
The like results for `COC(=O)c1c(NC(=O)CCCOc2ccc(C(C)(C)C)cc2)sc2c1C(C(=O)OC)CC2` (stereo unspecified) were, in that order, 12.6 min and 1.01 (inactive).
Take `O=C(Cc1ccccc1)Nc1sc2c(c1C(=O)Nc1ccc(Cl)cc1)CCCC2`: the max turbidity is 0.682 (inactive) and the half-max time stood at 10 min.
With `CCOC(=O)c1nn(-c2ccc(OC)cc2)c(=O)c2c(N)scc12`, the max turbidity was 0.782 (inactive) and the half-max time came to 12.7 min.
